High-throughput results from PubChem.
Shown are actives, neighbours in structure and some others; about 19% of the full set was active somewhere.
HT1080 IDH1KD tx = qHTS for induction of synthetic lethality in tumor cells producing 2HG: qHTS for the HT-1080-IDH1KD cell line; AID 686971, 2013; Potency, µM (series often up to 46.1 µM), for inactives: top-dose activity, negative = toxicity, most hits filed as cytotoxic; HT-1080 IDH1 knockdown viability, ATP luminescence, 48 h; 360,000 compounds, 2% hits;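 further: potency means the concentration at half of the fitted maximal effect; 0% = DMSO wells and -100% = cell-free medium wells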
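Assay cells: HT-1080 with IDH1 knockdown, 750 per well, RPMI/5% FBS. Exposure: 48 h at 37 °C following 2 h pre-incubation. Read: CellTiter-Glo luminescence; fitted concentration-response, curve class assigned.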
IL-1B inflam inh = qHTS for Inhibitors of Inflammasome Signaling: IL-1-beta AlphaLISA Primary Screen | 360,000 compounds, 4.7% hits | THP-1 LPS/ATP IL-1B secretion, AlphaLISA, 16 h; stronger effect = lower value | activity change, % at 57.5 µM; in the data active means activity change below about -50%; inconclusive means mostly about -30% to -49%
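Secreted IL-1B measured by AlphaLISA bead assay after 16 h compound exposure of THP-1 cells; compounds (final up to 57.5 uM) added 1 h before LPS (250 ng/mL) and ATP (1.25 mM) stimulation; lower signal means less secretion.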
DT40 TDP1 no CPT = qHTS for Inhibitors of human tyrosyl-DNA phosphodiesterase 1 (TDP1): qHTS in cells in absence of CPT; DT40 Tdp1-/- hTDP1 cells, no CPT, ATP luminescence, 48 h; Potency, µM (series often up to 46.2 µM), without a hit: at the highest dose activity change, negative = growth inhibition, actives largely listed as inhibitors; 420,000 compounds, 15% hits; AID 686978, 2013; further: potency means the concentration at half of the fitted maximal effect; nearly all actives have a fitted effect of over 55% in size
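A cellular qHTS used chicken DT40 cells lacking endogenous Tdp1 but carrying stably transfected human TDP1. Compounds were applied without camptothecin, and cell growth kinetics were judged by ATP-dependent luminescence after ≥48 hr.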
ELG1 repair inh = qHTS screen for small molecules that inhibit ELG1-dependent DNA repair in human embryonic kidney (HEK293T) cells expressing luciferase-tagged ELG1. HEK293T ELG1-luciferase reporter, luminescence, 16 h; DNA damage induced by 5-fluorouridine. 330,000 compounds, 2.3% hits. Potency, µM (doses to about 46.1 µM), for the others: at the highest dose activity change, negative = inhibition, usual class: inhibitors; further: potency means the concentration at half of the fitted maximal effect; nearly all actives have a fitted effect of over 55% in size
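Reporter activity after DNA damage by 5-fluorouridine is monitored. Compound-treated cells incubate 16 hr at 37 °C, then ONE-Glo is added for 30 min before luminescence reading.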
HT1080-NT tox = qHTS for induction of synthetic lethality in tumor cells producing 2HG: qHTS for the HT-1080-NT fibrosarcoma cell line; Potency, µM (titrated, usually from 46.1 µM), without a hit: at the top dose activity, negative = less viability, actives largely listed as cytotoxic; 360,000 compounds, 1.6% hits; HT-1080-NT fibrosarcoma viability, CellTiter-Glo ATP luminescence, 48 h;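 further: NT is the 2HG producing partner of a matched IDH1 knockdown line; potency means the concentration at half of the fitted maximal effect; 0% = DMSO-treated cells and -100% = media-only wells without cells; nearly all actives have a fitted effect of over 55% in size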
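Viability of the 2HG-overproducing fibrosarcoma line after 48 hours of compound exposure at 37 degrees C was determined by luminescence with CellTiter-Glo, and concentration-effect curves were then fitted and categorized.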
TDP1 cell CPT = qHTS for Inhibitors of human tyrosyl-DNA phosphodiesterase 1 (TDP1): qHTS in cells in presence of CPT. Potency, µM (series often up to 46.2 µM), for the others: top-dose activity change, negative = growth inhibition, most hits filed as inhibitors. 420,000 compounds, 12% hits. chicken DT40 Tdp1-/-;hTDP1 cells + 20 nM CPT, ATP luminescence, 48 h; further: potency means the concentration at half of the fitted maximal effect; nearly all actives have a fitted effect of over 55% in size
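Chicken DT40 Tdp1-/- cells complemented with human TDP1, 400 cells/well, exposed to compounds plus 20 nM camptothecin for at least 48 h at 37 C; viability read as ATP content by CellTiter-Glo luminescence.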
The depositor's hits bear a star; ? = inconclusive; . = not tested or not shown. Unless noted, the call rests on the fitted dose curve; in most records, active means well fitted curve in the direction sought with a large enough effect; inconclusive means small, poorly fitted or top-dose-only effect, or another doubt; inactive means no such curve, though single readings can be large; an effect the other way counts as inactive or inconclusive. Unless noted, on the % scale 0 is the no-effect control and ±100 the full control effect.

SMILES	HT1080 IDH1KD tx	IL-1B inflam inh	DT40 TDP1 no CPT	ELG1 repair inh	HT1080-NT tox	TDP1 cell CPT
Fc1ccc(CSc2nc3ccccc3[nH]2)c2ccccc12	?	2	21µM*	4%	?	?
Cc1ccc(F)cc1-c1cc(C(=O)NCc2cc(C(F)(F)F)cc(C(F)(F)F)c2)[nH]n1	?	-15	?	.	?	29µM*
COc1cc(O)cc2c1[C@@H]1Oc3c(ccc(O)c3CC=C(C)C)[C@@H]1CO2	1%	-4	23µM*	.	0%	18µM*
CCC(=O)N1c2ccc(S(=O)(=O)NCc3ccc(F)cc3)cc2CC1C (configuration not stated)	.	.	12µM*	.	.	15µM*
COc1ccc2c(c1)OCC(Cc1ccc(OC)c(OC(C)=O)c1)C2=O (configuration not stated)	.	.	0.65µM*	.	.	0.65µM*
CC(=O)Nc1cc(-c2ccc(F)cc2)cn2c(-c3ccc(F)cc3)cnc12	?	-5	18µM*	.	?	16µM*
CSc1nnc2ccc(-c3ccccn3)nn12	-1%	-12	17%	0%	5%	-15%
Cc1c(CC(=O)NC(C)C)c(=O)oc2cc3c(cc12)CCC(C)(C)O3	0%	-8	?	?	17%	21µM*
CC(C)C(c1nnnn1C1CCCCC1)N1CCc2ccccc2C1 (configuration not stated)	-6%	-79*	?	4%	?	-22%
COc1ccc(NS(=O)(=O)c2ccc3c(c2)CC(C)N3C(C)=O)c(OC)c1 (configuration not stated)	.	.	21µM*	.	.	18µM*
CCOc1cc(C)ccc1OCc1nnc(SCC(=O)c2cccc([N+](=O)[O-])c2)n1C	?	-51*	-15%	?	?	-30%
Cc1nc(-c2cccc(F)c2)sc1CCNC(=O)C(=O)Nc1ccc2c(c1)OCO2	.	.	-18%	.	.	?
Cc1[nH]ncc1-c1ccccc1Cl	4%	12	-17%	-6%	3%	1%
O=C(Nc1cccc(O)c1)C1CC(c2ccc(Cl)cc2)=NO1 (configuration not stated)	0%	4	6%	26%	-22%	24%
O=C1[C@@H]2Cc3c([nH]c4ccccc34)C(c3ccccc3)N2C(=O)CN1C1CC1 (some centres not stated)	-6%	?	?	1%	-5%	?
COC(=O)C1=CCCCC(O)=C1C(=O)OC	-1%	-3	-3%	.	10%	-3%
CCCCOc1cccc(C(=O)N(Cc2sccc2C)C2CCS(=O)(=O)C2)c1 (configuration not stated)	.	.	15µM*	.	.	?
O=C(N/N=C/c1ccccc1)c1ccc(CN2C(=O)c3cccc4cccc2c34)cc1	?	17	-19%	?	21µM*	-12%
CCC(=O)Nc1cc(-c2nc3ccccc3s2)c(Cl)cc1Cl	.	.	-27%	.	.	-13%
COc1ccc(CN(C)C(=O)c2cccc(NS(=O)(=O)c3ccccc3)c2)cc1F	-1%	-7	-25%	0%	-11%	-4%
COc1ccc(-c2nc3cnc(OC)nc3n(Cc3cccc(OC)c3)c2=O)cc1	.	.	-11%	.	.	5%
CC(=O)Nc1ccc(NC(=O)CCS(=O)(=O)c2ccc3c(c2)CC(=O)N3C)cc1	.	.	-9%	.	.	-2%
O=C(NCc1cccs1)C(=O)NCC(c1ccco1)N1CCN(c2ccc(F)cc2)CC1 (configuration not stated)	-22%	-5	23µM*	?	-8%	?
CCOc1cc(/C=C(/C#N)c2nc3ccccc3[nH]2)ccc1OCc1ccc(C(=O)O)o1	9%	-20	?	6%	7%	-23%
C=C1CCC2[C@](C)(CO[C@@H]3O[C@H](CO)[C@@H](O)[C@H](O)[C@H]3O)CCC[C@@]2(C)[C@@H]1CCC1=CCOC1=O (some centres not stated)	5%	28	?	-1%	18%	-14%
CC(C)CC(C(=O)O)N1C(=O)C2C3C=CC(C2C1=O)C1C(=O)N(C(CC(C)C)C(=O)O)C(=O)C31 (configuration not stated)	15%	-15	10%	0%	21%	3%
COc1ccc(-c2csc(NC(=O)c3ccoc3C)n2)cc1	-29%	-23	12µM*	?	20%	-26%
O=C(CSc1ccc(-c2cccc([N+](=O)[O-])c2)nn1)N1CCCCCC1	6%	-54*	?	?	-3%	?
